These results are taken from PubChem BioAssay (NCATS).

Test [1] addresses Alpha-galactosidase A (Homo sapiens) (UniProt P06280). Briefly: Counterscreen for Glucocerebrosidase Inhibitors: qHTS Assay for Human alpha-Galactosidase at pH 4.5 (AID 992). Summed up: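 Each compound is preincubated briefly with 2 nM enzyme before substrate addition (80 uM); plates then sit 20 min at ambient temperature, are quenched with 1M NaOH/1M glycine, and read fluorometrically.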
In general terms: Counterscreens check selectivity or assay interference.

Test [2] is described as follows: Cell Viability - LYMP2-011 (AID 969). Note: nearly all actives have a fitted effect of over 60% in size. Note: potency is the fitted concentration of half-maximal effect. Summed up:
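Luminescent ATP read-out (CellTiter-Glo, 30 min RT) after 24 hr compound exposure at 37 C in human lymphoblastoid cells, 2500 cells/well. Decreasing ATP indicates cytotoxicity; AC50 from standard Hill fit.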

The nature of test [3]: Cell Viability - LYMP2-013 (AID 970). Note: nearly all actives have a fitted effect of over 55% in size. Note: potency is the fitted concentration of half-maximal effect. Summed up: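 CellTiter-Glo luminescence (cellular ATP) read after 30 min at RT. Cells: human lymphoblastoid line, 2500/well, 24 hr compound exposure at 37 C. Tetraoctylammonium bromide positive control; AC50 via standard Hill fit of qHTS titrations.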
Test [4] is described as follows: Cell Viability - LYMP2-015 (AID 971). Note: nearly all actives have a fitted effect of over 55% in size. Note: potency is the fitted concentration of half-maximal effect. In outline:
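qHTS cytotoxicity: 2500 cells/well, 5 hr 37 C, compound 24 hr 37 C, CellTiter-Glo 30 min RT, luminescence. Loss of ATP = toxicity; AC50 via standard Hill fit.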

Test [5] in a line: Cell Viability - LYMP2-017 (AID 972). Note: nearly all actives have a fitted effect of over 55% in size. Note: potency is the fitted concentration of half-maximal effect. Summed up:
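Luminescent ATP read-out (CellTiter-Glo, 30 min RT) reports viable cell number. Cells: human lymphoblastoid line, 2500 per well, 5 hr preincubation, 24 hr compound exposure at 37 C. AC50 is derived from qHTS concentration-response data using the standard Hill model.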

The nature of test [6]: Cell Viability - LYMP2-019 (AID 973). Note: nearly all actives have a fitted effect of over 55% in size. Note: potency is the fitted concentration of half-maximal effect. In outline: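 qHTS, 1536-well; 2500 cells/well; 5 hr pre-incubation, 24 hr compound exposure, 37 C; CellTiter-Glo added, 30 min RT; luminescence read; AC50 via standard Hill equation.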
Test [7] in a line: Cell Viability - LYMP2-021 (AID 974). Note: potency is the fitted concentration of half-maximal effect. In outline: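 ATP luminescence (CellTiter-Glo, 30 min RT) after 24 h compound exposure at 37 C; 2500 human lymphoblastoid cells/well, 5 h settle beforehand. Cytotoxicity = concentration-dependent ATP drop, AC50 by Hill fit.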
Test [8] in a line: Cell Viability - LYMP2-025 (AID 976). Note: potency is the fitted concentration of half-maximal effect. In outline: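 CellTiter-Glo luminescence (cellular ATP) after 24 h compound exposure at 37 C; LYMP2-025 human lymphoblastoid cells, 2500/well, complete medium. Tetraoctylammonium bromide positive control. AC50 by Hill equation fit of qHTS concentration-response.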
Test [9] is described as follows: Cell Viability - LYMP2-002 (AID 977). Note: potency is the fitted concentration of half-maximal effect. In outline: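 Human lymphoblastoid cells, 2500/well, complete medium; 5 h 37 C settle; compound 24 h 37 C; CellTiter-Glo, 30 min RT; luminescence. Decrease in ATP = cytotoxicity; AC50 via Hill equation.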
Test [10] is described as follows: Cell Viability - LYMP2-006 (AID 978). Note: nearly all actives have a fitted effect of over 60% in size. Note: potency is the fitted concentration of half-maximal effect. In outline: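 Potency values are Hill-fit AC50s for decreases in intracellular ATP (CellTiter-Glo luminescence). LYMP2-006 lymphoblastoid cells, 2500 per well, were exposed to compound in complete culture medium for 24 hr at 37 C.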
Test [11] in a line: Cell Viability - LYMP2-008 (AID 980). Note: nearly all actives have a fitted effect of over 60% in size. Note: potency is the fitted concentration of half-maximal effect. In outline:
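Luminescent ATP read-out (CellTiter-Glo, 30 min RT) after 24 hr compound exposure at 37 C of human lymphoblastoid cells in complete medium. Decrease in ATP taken as cytotoxicity; AC50 derived by standard Hill fit of qHTS concentration-response data.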

Test [12] in a line: Cell Viability - LYMP2-010 (AID 981). Note: nearly all actives have a fitted effect of over 55% in size. Note: potency is the fitted concentration of half-maximal effect. Summed up: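 qHTS cytotoxicity, 1536-well: 2500 cells/well, 5 hr settle, 24 hr compound at 37 C, CellTiter-Glo 30 min RT, luminescence read. Decrease in ATP = toxicity; AC50 via standard Hill equation. Positive control tetraoctylammonium bromide.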
The nature of test [13]: Cell Viability - LYMP2-012 (AID 982). Note: potency is the fitted concentration of half-maximal effect.
Test [14] is described as follows: Cell Viability - LYMP2-014 (AID 983). Note: nearly all actives have a fitted effect of over 50% in size. Note: potency is the fitted concentration of half-maximal effect. In outline:
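2500 cells/well, 5 hr 37 C; cpd 24 hr 37 C, complete medium; CellTiter-Glo 30 min RT, luminescence; ATP loss = toxicity; AC50 via Hill eqn; tetraoctylammonium bromide positive control.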

The nature of test [15]: Cell Viability - LYMP2-016 (AID 984). Note: nearly all actives have a fitted effect of over 55% in size. Note: potency is the fitted concentration of half-maximal effect. Summed up: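 Cytotoxicity was scored by luminescent ATP content (CellTiter-Glo) after 24 h compound exposure at 37 C of a human lymphoblastoid line at 2500 cells/well. Concentration-response data were fitted to the Hill equation for AC50.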
Test [16] in a line: Cell Viability - LYMP2-018 (AID 985). Note: nearly all actives have a fitted effect of over 50% in size. Note: potency is the fitted concentration of half-maximal effect. In outline: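 2500 cells/well; 5 hr 37 C; cmpd 24 hr 37 C, complete medium; CellTiter-Glo 30 min RT; luminescence. Tetraoctylammonium bromide positive control. AC50 via Hill fit.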
Test [17] is described as follows: Cell Viability - LYMP2-020 (AID 986). Note: nearly all actives have a fitted effect of over 55% in size. Note: potency is the fitted concentration of half-maximal effect. Summed up: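 qHTS, 2500 cells/well; 5 hr then 24 hr compound exposure, 37 C; CellTiter-Glo luminescence after 30 min RT; ATP decrease taken as cytotoxicity; AC50 via Hill equation; tetraoctylammonium bromide positive control.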
Test [18] is described as follows: Cell Viability - LYMP2-026 (AID 989). Note: nearly all actives have a fitted effect of over 50% in size. Note: potency is the fitted concentration of half-maximal effect. Summed up:
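qHTS cytotoxicity: 2500 cells/well, 5 hr 37 C, compound 24 hr 37 C, CellTiter-Glo 30 min RT, luminescence. Tetraoctylammonium bromide positive control. AC50 via standard Hill fit.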

Test [19] is described as follows: Cell Viability - LYMP1-002 - Assay at 24 hr (AID 993). Note: potency is the fitted concentration of half-maximal effect. Summed up: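 CellTiter-Glo luminescence (intracellular ATP) after 24 h compound exposure, 37 C, in LYMP1-002 human lymphoblastoid cells; decreased ATP taken as cytotoxicity. AC50 from standard Hill fit of concentration-response curves.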
A short description of test [20]: Cell Viability - LYMP1-002 - Assay at 40 hr (AID 994). Note: nearly all actives have a fitted effect of over 60% in size. Note: potency is the fitted concentration of half-maximal effect. In outline: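 qHTS cytotoxicity; 2500 cells/well, 5 hr 37 C settle, compound 40 hr 37 C. CellTiter-Glo, 30 min RT, luminescence (ATP). Concentration-response, Hill fit → AC50. Pos. ctrl tetraoctylammonium bromide.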

Records with an inconclusive call do not appear. The source made the active and inactive calls. Calls come from the whole dose curve; as a rule, active = well fitted curve in the direction sought with a large enough effect; inconclusive = small, poorly fitted or top-dose-only effect, or another doubt; inactive = no such curve, though single readings can be large; an effect the other way counts as inactive or inconclusive.

Sequence of Alpha-galactosidase A (Homo sapiens) (P06280 whole entry, looked up): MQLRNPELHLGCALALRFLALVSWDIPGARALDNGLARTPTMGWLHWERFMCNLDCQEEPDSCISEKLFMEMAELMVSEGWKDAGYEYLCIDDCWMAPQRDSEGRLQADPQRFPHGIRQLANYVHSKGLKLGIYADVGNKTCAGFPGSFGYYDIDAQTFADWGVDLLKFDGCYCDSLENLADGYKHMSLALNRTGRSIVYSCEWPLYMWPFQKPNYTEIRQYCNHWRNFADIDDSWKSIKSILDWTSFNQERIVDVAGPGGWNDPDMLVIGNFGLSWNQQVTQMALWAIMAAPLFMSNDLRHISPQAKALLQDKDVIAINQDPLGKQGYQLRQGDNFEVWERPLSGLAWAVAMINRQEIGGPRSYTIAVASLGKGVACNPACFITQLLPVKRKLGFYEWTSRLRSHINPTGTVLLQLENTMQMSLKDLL

Take `Cn1cnc2c(NCc3ccccc3)nc(NCCO)nc21`: the compound was classed as inactive in test [1].
With `O=[N+]([O-])c1ccc(-c2nc(-c3ccc(F)cc3)c(-c3ccncc3)[nH]2)cc1`, the result in test [1] was inactive.
On the same count and under the same terms, under `O=C1NC(c2cccc([N+](=O)[O-])c2)=CCN1c1ccccc1O` stands “inactive”; under `COc1ccccc1N1CCN(CCN2C(=O)CC3(CCCC3)CC2=O)CC1`, “inactive”.
As for `O=C(c1ccccc1)c1ccccc1`, the Potency entry in test [2], in [3], in test [4], in [5], in test [6] and in [7] was “inactive” in each case. In addition, the Potency entry in test [8], in [9], in test [10], in [11], in test [12] and in test [13] was “inactive” in each case. Further, the Potency result in test [14], in [15], in test [16], in test [17], in [18] and in test [19] was “inactive” throughout. Besides, in test [20], the Potency entry is “inactive”.
For `Brc1ccccc1-c1ccccc1`, the Potency result in [2], in test [3], in test [4], in test [5], in test [6] and in test [7] was “inactive” in each case. In addition, the Potency result in test [8], in test [9], in test [10], in test [11], in [12] and in [13] was “inactive” each time. For the same compound, the Potency entry in test [14], in test [15], in [16], in test [17], in test [18] and in test [19] was “inactive” each time. Besides, the Potency entry in [20] was “inactive”.
Turning to `O=C(NO)c1ccccc1`, the Potency result in test [2], in test [3], in test [4], in [5], in test [6] and in test [7] was “inactive” each time. The Potency result in [8], in test [9], in test [10], in test [11], in [12] and in test [13] was “inactive” throughout. The Potency entry in test [14], in test [15], in test [16], in test [17], in [18] and in test [19] was “inactive” in each case. Moreover, the Potency entry in test [20] was “inactive”.
Turning to `CN(C)c1cc2c(Nc3ccc4c(cnn4Cc4ccccc4)c3)ncnc2cn1`, the compound was classed as inactive in test [1].
In the case of `CC(C)(C)c1ccc(O)c(O)c1`, the Potency in test [3] was 39.8 µM (active); in test [4], 31.6 µM (active); in [5], 39.8 µM (active); in test [6] it was 39.8 µM (active); in test [7], 31.6 µM (active); in test [10], 50.1 µM (active). Besides, the Potency in test [11] was 50.1 µM (active); in [12], 31.6 µM (active); in test [13] it was 39.8 µM (active); in test [15], 50.1 µM (active); in test [17], 50.1 µM (active).
As for `CC(C)(c1ccc(O)cc1)c1ccc(O)cc1`, the Potency result in test [2], in test [3], in [4], in test [5], in test [6] and in test [7] was “inactive” in each case. Besides, the Potency result in test [8], in [9], in [10], in test [11], in test [12] and in [13] was “inactive” each time. The Potency entry in [14], in [15], in [16], in [17], in test [18] and in [19] was “inactive” each time. Besides, in [20], the Potency result was “inactive”.
As to `CC(=O)OC/C=C(C)/C=C/C=C(C)/C=C/C1=C(C)CCCC1(C)C`, the Potency in test [4], in test [5], in test [12] and in test [13] was 50.1 µM (active) throughout. Also, the Potency result in test [8], in test [19] and in test [20] was “inactive” throughout.
As for `O=C(Oc1ccccc1)c1ccccc1O`, the Potency entry in test [2], in test [3], in test [4], in test [5], in test [6] and in [7] was “inactive” throughout. Moreover, the Potency entry in test [8], in test [9], in test [10], in test [11], in test [12] and in test [13] was “inactive” each time. In addition, the Potency entry in test [14], in [15], in [16], in test [17], in test [18] and in test [19] was “inactive” throughout. Also, in [20], the Potency entry was “inactive”.
Turning to `CCCCCCCCCCCCCCCC[n+]1ccccc1`, the Potency in [2] is 20 µM (active); in test [3] it was 25.1 µM (active); in test [4] it was 15.8 µM (active); in test [5] it was 25.1 µM (active); in test [6], 20 µM (active); in [7] it was 25.1 µM (active). In addition, the Potency in [8] is 39.8 µM (active); in test [9] it was 15.8 µM (active); in [10] it was 12.6 µM (active); in test [11], 15.8 µM (active); in test [12] it was 15.8 µM (active); in test [13], 12.6 µM (active). Besides, the Potency is 12.6 µM (active) in [14]; 15.8 µM (active) in test [15]; 12.6 µM (active) in test [16]; 15.8 µM (active) in [17]; 15.8 µM (active) in test [18]; 15.8 µM (active) in [19]. The Potency in test [20] was 7.94 µM (active).
For `CC(C)C(C)(C)C(C)(C)C(C)(C)S`, the Potency entry in [2], in test [3], in test [4], in test [5], in [6] and in test [7] was “inactive” throughout. In addition, the Potency entry in test [8], in test [9], in test [10], in test [11], in test [12] and in test [13] was “inactive” each time. Moreover, the Potency entry in test [14], in test [15], in [16], in [17], in test [18] and in [19] was “inactive” each time. For the same compound, the Potency result in test [20] is “inactive”.
In the case of `CCCCC(CC)COC(=O)c1ccccc1C(=O)O` (centres undefined), the Potency entry in [2], in test [3], in test [4], in test [5], in test [6] and in [7] was “inactive” each time. The Potency result in test [8], in test [9], in [10], in test [11], in [12] and in [13] was “inactive” each time. The Potency result in test [14], in [15], in [16], in test [17], in test [18] and in [19] was “inactive” in each case. For the same compound, in test [20], the Potency result is “inactive”.
Take `OCc1c[nH]c2ccccc12`: the Potency entry in test [2], in test [3], in test [4], in [5], in test [6] and in test [7] was “inactive” each time. Also, the Potency result in test [8], in [9], in test [10], in test [11], in test [12] and in test [13] was “inactive” each time. For the same compound, the Potency entry in [14], in test [15], in [16], in test [17], in test [18] and in test [19] was “inactive” each time. Further, the Potency result in [20] was “inactive”.
